# Article PMC12136788
# Where a chain is given by its changes, count along the chain named. The full ranking holds about 24,000 sequences; the median of “enrichment r” is about 0.99, and the highest 2% start at about 3.7. For the sample, the highest values were picked, then their nearest neighbours and some sequences at random.
# T1: UNK ZnF1-3 (human, UniProt Q9C0B0 31-174)
# T1 sequence: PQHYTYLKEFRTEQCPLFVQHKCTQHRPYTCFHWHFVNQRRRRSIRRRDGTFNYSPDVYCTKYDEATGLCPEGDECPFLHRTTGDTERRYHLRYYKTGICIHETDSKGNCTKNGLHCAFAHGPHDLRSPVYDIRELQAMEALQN
# B1: chr18:65376317:65376318:+_ENSMUSG00000024589_ENSMUST00000163516|mus_hu|FALSE|FALSE (ssRNA)
# RNA: GGGAGUUCUACAGUCCGACGAUCUUUCAUGCCAACAGGAAGCUAACCCUUUUCUAGAAAACGUUCUCCAAGCUCCCGUCCUAAUGCUGUGGCACUUUCUCUGACAUACUGAGAACACUCUGGGGUGGGGGUGUGUGUAUGCAACAACAGAGGAUUGAGCAUCA
# B2: 56885736_56885856_9979_3pUTR_ENSMUSG00000055296_ENSMUST00000068792|mouse|control|control (ssRNA)
# RNA: GGGAGUUCUACAGUCCGACGAUCAUCUUAUAUUGAUCUAGAUUUGACCACAGAUAAACCUUGUACUGCCUAGUCUUGUGUCAACUUGACACAGCUGGAGUUAUCACAGAGAAAGGAGCUUCAGUUGAGGAAAUGCCUCCAUGACAACAGAGGAUUGAGCAUCA
# B3: chr11:75578338:75578339:+_ENSMUSG00000020849_ENSMUST00000067664|perfect_dup|FALSE|FALSE (ssRNA)
# RNA: GGGAGUUCUACAGUCCGACGAUCUUAAGAACUUUUGAAAACUGUUUAAAAAAAAAAAAAAAAAACCAACAGGGCAGGAACCUAAAUUCUGAGACCAAAUGUAAAAGUCAGAUUUGGUGGUUCUCAGUGACAAUGGGGAGUUUCCAACAGAGGAUUGAGCAUCA
# B4: chr2:35037708:35037709:-_ENSMUSG00000026878_ENSMUST00000028238|mus_hu|FALSE|FALSE (ssRNA)
# RNA: GGGAGUUCUACAGUCCGACGAUCCUGUUUUUACAACAGAGUUUUUUCUUUUUUUUUAAUUAAACCCAGUAAGAUGUACAGAAGACAAUGAGGCAGUAAAAAGUACUGCUUCCAACAGACAGAGGUGAAAGGUCAAAUGAGGGGCAACAGAGGAUUGAGCAUCA
# B5: chr13:31725248:31725249:-_ENSG00000120694_ENST00000320027|perfect_dup|motif|central (ssRNA)
# RNA: GGGAGUUCUACAGUCCGACGAUCUUUGGAUUUUGCAUCCAAUUUGUACUUGGUUUUAAAUUCAGCACAAAAAUGUUCGGCGGGCUUCUCAUCAAAGUUCUUUCCUCCUAAGAAGGGAUCAAAAGCUGUGCCUAGAACCUUCAGCAACAGAGGAUUGAGCAUCA
# B6: chr11:75578338:75578339:+_ENSMUSG00000020849_ENSMUST00000067664|perfect_dup|motif|central (ssRNA)
# RNA: B3 RNA with U82G, A83G
# B7: chr1:60041781:60041782:+_ENSMUSG00000041040_ENSMUST00000036540|mus_mus|motif|central (ssRNA)
# RNA: GGGAGUUCUACAGUCCGACGAUCUUAAGGAGUGAAUCUCAACUUUACAAAUUUAGUAAUGGCAAGUUUACUUUAGUUUCCGGAAAGAAAACCUCAGGAUCUCAGUUCAAUCCCAGACAGAGAAAGCUCUCCAUGGGGCCACUGCAACAGAGGAUUGAGCAUCA
# B8: chr13:99559765:99559766:-_ENSMUSG00000041685_ENSMUST00000040340|mus_mus|motif|central (ssRNA)
# RNA: GGGAGUUCUACAGUCCGACGAUCCUGAACUUCCUUUAUUAAUUCCUGUAAUUUUCUAACAAGAUCCAAAUGACAAUUUGCGGAUUUCUCUGUAGAUGUUUUGAAUACAUCCCACAUUGGUGCAAAUGUUCCAAGUUGUGAAUACAACAGAGGAUUGAGCAUCA
# Biological target: T1, UNK ZnF1-3
# Experiment: nsRBNS (natural sequence RNA bind-n-seq); RBNS binding buffer (assumed for nsRBNS): 25 mM Tris pH 7.5, 150 mM KCl, 3 mM MgCl2, 0.01% Triton X-100, 500 ug/ml BSA, 20 U/ml SUPERase-In, 4 C; UNK is unkempt and MSI1 is Musashi-1; names of the RNAs are library labels; protein concentration not given here; high values mean tight binding
row,Binder,binding signal [enrichment R]
1,B1,0.949
2,B2,1.28
3,B3,4.7
4,B4,1.64
5,B5,1.17
6,B6,5.06
7,B7,0.919
8,B8,0.623
